Screening data as filed in PubChem.
ALOX12 inh – blocks human arachidonate 12S-lipoxygenase. P18054. purified 12hLO, xylenol orange hydroperoxide absorbance. Potency, µM (top dose mostly 108 µM), for inactives: at the top dose activity change, negative = inhibition, actives largely listed as inhibitors. 1.1% of 580,000 active. AID 1671190
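Hydroperoxide product was detected by ferrous iron/xylenol orange as the 573 to 405 nm absorbance ratio. Arachidonic acid at 40 uM (final) was turned over for 30 min at room temperature by 150 nM human 12hLO, pH 7.0 Hepes buffer, after 15 min compound preincubation.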
RORg inh – ROR gamma (mouse) transcription inhibition | P51450 | Drosophila S2 Gal4-RORgamma UAS-luciferase reporter, 20 h | Potency, µM (doses to about 53.6 µM), inactives show at the top dose activity change, negative = inhibition, actives largely listed as inhibitors | 5.4% of 310,000 active | AID 2551; also: nearly all actives have a fitted effect of over 60% in size
Target sequence (P51450 whole entry, looked up, the tested form may be a part): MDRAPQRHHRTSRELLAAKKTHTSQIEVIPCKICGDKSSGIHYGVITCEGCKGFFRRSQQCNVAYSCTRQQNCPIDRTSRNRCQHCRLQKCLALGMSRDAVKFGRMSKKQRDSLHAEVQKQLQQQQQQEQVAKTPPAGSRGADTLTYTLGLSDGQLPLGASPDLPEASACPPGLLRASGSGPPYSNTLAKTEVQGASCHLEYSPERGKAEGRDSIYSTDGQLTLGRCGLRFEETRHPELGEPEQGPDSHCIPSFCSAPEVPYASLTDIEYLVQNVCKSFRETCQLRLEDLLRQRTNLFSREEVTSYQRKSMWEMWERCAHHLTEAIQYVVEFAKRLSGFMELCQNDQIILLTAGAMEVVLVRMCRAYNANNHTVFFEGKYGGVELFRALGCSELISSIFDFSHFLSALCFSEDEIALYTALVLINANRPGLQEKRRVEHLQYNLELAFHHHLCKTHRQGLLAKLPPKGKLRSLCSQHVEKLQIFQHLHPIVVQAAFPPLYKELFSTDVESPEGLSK
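Compounds are pin-transferred onto Drosophila Schneider cells expressing a copper-inducible Gal4–ROR gamma transactivation domain fusion. After 1 hr, copper sulfate is added to 700 uM final; luciferase is read 20 hr later.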
DT40 TDP1 CPT – growth inhibition of DT40 Tdp1-/-;hTDP1 cells with camptothecin (screen for TDP1 inhibitors); 12% of 420,000 active; Potency, µM (doses to about 46.2 µM), for the others: at the top dose activity change, negative = growth inhibition, actives largely listed as inhibitors; chicken DT40 Tdp1-/-;hTDP1 cells + 20 nM CPT, ATP luminescence, 48 h; AID 686979; also: nearly all actives have a fitted effect of over 55% in size
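Cell growth measured by CellTiter-Glo luminescence after a minimum 48 h, 37 C compound exposure with 20 nM CPT in Tdp1-knockout DT40 cells stably expressing hTDP1, seeded 400/well; qHTS titration format.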
ELG1 DNA repair – inhibitors of ELG1-dependent DNA repair in HEK293T cells | HEK293T ELG1-luciferase reporter, luminescence, 16 h; DNA damage induced by 5-fluorouridine | Potency, µM (titrated, usually from 46.1 µM), inactives show at the highest dose activity change, negative = inhibition, actives largely listed as inhibitors | 2.3% of 330,000 active | AID 504467; also: nearly all actives have a fitted effect of over 55% in size
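DMSO vehicle served as the neutral condition. Each well held 2,000 cells given 5-fluorouridine plus compound; after 16 hr at 37 °C/5% CO2, ONE-Glo was added and luciferase measured 30 min later.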
DT40 TDP1 no CPT – qHTS for Inhibitors of human tyrosyl-DNA phosphodiesterase 1 (TDP1): qHTS in cells in absence of CPT; DT40 Tdp1-/- hTDP1 cells, no CPT, ATP luminescence, 48 h; Potency, µM (series often up to 46.2 µM), inactives show at the top dose activity change, negative = growth inhibition, hits mostly inhibitors; 15% of 420,000 active; AID 686978, 2013; also: nearly all actives have a fitted effect of over 55% in size
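Readout: luminescence from CellTiter-Glo after 30 min in the dark at RT. Cells: DT40 Tdp1-/- with stable hTDP1, 400/well. Exposure: compounds alone, ≥48 hr, 37 °C.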
VP16 counter – counter-screen for ROR gamma inhibitors: Gal4-VP16 reporter | 3.5% of 310,000 active | Drosophila S2 Gal4-VP16 UAS-luciferase, luminescence, 20 h | Potency, µM (titrated, usually from 53.6 µM), for the others: at the highest dose activity, negative = inhibition, actives largely listed as inhibitors | AID 2546;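 also: Gal4-VP16 expression switched on by copper sulfate through the metallothionein promoter; nearly all actives have a fitted effect of over 50% in size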
Active calls of the source: *; ? = inconclusive; . = not tested or not shown; ! = not active in a repeat; [ ] = remark or other dose. In the library only some 15% were active in any assay of this set; here they are far more common. Calls follow the shape of the dose curve; as a rule, active = well fitted curve in the direction sought with a large enough effect; inconclusive = small, poorly fitted or top-dose-only effect, or another doubt; inactive = no such curve, though single readings can be large; an effect the other way counts as inactive or inconclusive. % is scaled to controls: 0 for no effect and ±100 for the full control effect; potency is read from the fitted curve at half-maximal effect.

SMILES | ALOX12 inh | RORg inh | DT40 TDP1 CPT | ELG1 DNA repair | DT40 TDP1 no CPT | VP16 counter
Cn1cc(CN2CCN(C(=O)COc3ccccc3)CC2)ccc1=O | 48% | . | . | . | . | .
CC(C)NCC(O)c1ccc([N+](=O)[O-])cc1 (stereo unspecified) | 1% | . | 1% | . | -11% | .
CC(C)C[C@@H](CN(N=O)[C@@H](Cc1ccccc1)CN(C)N=O)N(CCc1ccccc1)N=O | -2% | 18% | ? | -4% | ? | 7%
O=C(Cc1c[nH]c2ccccc12)N1CCN(CC(=O)N2CCCC2)CC1 | 16% | . | . | . | . | .
COc1ccc(CN2Cc3cnnn3-c3ccccc3C2c2ccccc2)cc1 (stereo unspecified) | -4% | . | 16µM* | . | 16µM* | .
NCCCCN=C(N)N | 0% | 0% | 8.4µM*! | . | 6.7µM*! | 6%
CC(C)C12CN3CCN(CC(C3)C1=O)C2 | -2% | . | . | . | . | .
CC(C)CCNc1nnnc2c1sc1nc(N3CCOCC3)c3c(c12)CC(C)(C)SC3 | -9% | 17% | 23µM* | ? | 18µM* | -3%
COC(=O)c1ccc(Cl)cc1NC(=O)N(Cc1ccc(C)o1)C1CCN(Cc2ccccc2)CC1 | -24% | . | . | . | . | .
O=C(CF)NC(NC(=S)Nc1cccc([N+](=O)[O-])c1)C(Cl)(Cl)Cl (stereo unspecified) | ? | 0% | 21µM* | -9% | ? | -4%
COc1cc(CNCCc2c[nH]c3ccccc23)cc(OC)c1 | ? | 40% | ? | -12% | 23µM* | -3%
CN1CCC(N[C@@H]2C[C@H](CO)[C@@H](O)[C@H]2O)CC1 | 5%[176 µM] | . | . | . | . | .
Cc1ncc2c(n1)C[C@@H]1CC[C@H]2N1C(=O)c1ccc(C(C)C)cc1 | 30% | . | . | . | . | .
CN1CC[C@@]23CCCCC2C1Cc1ccc(O)cc13 (stereo partly specified) | -11% | 0% | 9%[9.04 µM] | . | -2%[9.04 µM] | -2%
C[C@H]1CCC/C=C/[C@@H]2C[C@H](O)C[C@H]2[C@@H](O)/C=C/C(=O)O1 | 0% | . | 0.18µM* | . | 0.58µM* | .
C#C[C@H]1CN2CC[C@H]1C[C@@H]2COC(=O)NCCC | 8.9µM* | . | . | . | . | .
FC(F)(F)c1cccc(-n2nnnc2C2(N3CCCCC3)CCCCC2)c1 | 5% | . | . | . | . | .
O=P(Oc1ccccc1)(Oc1ccccc1)c1ccccc1 | 118% | 2% | ? | -9% | 16µM* | -2%
Cc1nc2ccccc2c(=O)n1-c1ccccc1Cl | . | . | ? | . | 24µM* | .
CC12CCC3c4ccc(OP(=O)(N5CC5)N5CC5)cc4CCC3C1CCC2=O (stereo unspecified) | 24% | . | 15µM* | . | 13µM* | .
CCN(CC)S(=O)(=O)c1ccc(C(=O)NC(=S)N2CCN(c3ccccc3O)CC2)cc1 | ? | . | ? | . | 18µM* | .
COC[C@H]1CCCN1C[C@H]1CN2CC[C@H]1C[C@@H]2CNC(=O)c1ccc(N(C)C)cc1 | 25%[176 µM] | . | . | . | . | .
CON(C)C(=O)Nc1ccc(Br)c(Cl)c1 | . | 18% | . | . | . | -10%
O=[N+]([O-])c1ccc(Cl)c(Cl)c1Cl | 1% | 18% | 3% | 9% | -3% | -17%
COC(=O)[C@]12OC[C@]34C([C@@H](O)[C@@H]1O)[C@]1(C)CC(=O)C(O)=C(C)[C@@H]1C[C@H]3OC(=O)[C@H](O)[C@@H]24 (stereo partly specified) | 1% | 0.56µM* | 2.9µM* | ? | 1.5µM* | 0.22µM*
SMILES | ALOX12 inh | RORg inh | DT40 TDP1 CPT | ELG1 DNA repair | DT40 TDP1 no CPT | VP16 counter
CC1CC2CCC(O2)C(C)C(=O)OC(C)CC2CCC(O2)C(C)C(=O)OC(C)CC2CCC(O2)C(C)C(=O)OC(C)CC2CCC(O2)C(C)C(=O)O1 (stereo unspecified) | 5% | 0.11µM* | . | . | . | 0.5µM*
Cc1ccc(-c2nn(Cc3ccccc3)cc2C=O)cc1C | -4% | -12%[10 µM] | ? | ? | 16µM* | -9%
Cc1ccc(C(=O)N2[C@H]3CC[C@@H]2c2cnc(-c4ccccc4)nc2C3)cn1 | 1% | . | . | . | . | .
CC1OC(OC2C(O)CC(OC3C(O)CC(OC4CCC5(C)C(CC[C@@H]6[C@@H]5CCC5(C)C(C7=CC(=O)OC7)CCC65O)C4)OC3C)OC2C)CC(O)C1O (stereo partly specified) | 4% | . | . | . | . | .
CC(C)CCNC(=O)c1c(N)n(CC2CCCO2)c2nc3ccccc3nc12 (stereo unspecified) | ? | 14% | 26µM* | ? | 29µM* | 0%
COc1ccc([C@@H]2CN(c3nccc(C)n3)[C@@H]3C4CCN(CC4)[C@@H]32)cc1 | 48% | . | . | . | . | .
CCCCc1c(C)nc(N2CCN(C)CC2)[nH]c1=O | 28% | . | . | . | . | .
COC(=O)C1=C(c2c(C)noc2C)C[C@@H]2CC[C@H]1N2C(=O)N1CCC(O)(c2ccc(Cl)cc2)CC1 | -28% | . | ? | ? | 21µM* | .
Clc1ccc(CCNCc2ccncc2)c(Cl)c1 | ? | -2% | ? | 16% | -27% | -4%
O=S1(=O)NCC2(CCN(Cc3ccsc3)C2)Oc2ncccc21 (stereo unspecified) | 10%[6.33 µM] | . | . | . | . | .
NC(Cc1ccc(Cl)cc1)c1csc(Nc2cnccn2)n1 (stereo unspecified) | ? | . | -89% | . | -83% | .
